About 83,000 compounds went through this panel and 20% of them were active in at least one assay; those are over-represented in the sample as a whole.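 Cells were grown in 96-well plates and exposed to the test compound at a single concentration for 48 hours; results are reported as percent growth, with values below 10 considered active.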 A number with no mark means an inactive call. The source made the active and inactive calls.
Tests used:
Experiment in all cases: NCI-60 one-dose screen, 48 h (100 = growth as untreated, 0 = no growth, -100 = all killed)
Conditions in all cases: 10 µM
HCT-15 colon = tested on: HCT-15 colon
HT29 colon = tested on: HT29 colon
SNB-75 CNS = tested on: SNB-75 CNS
SNB-19 CNS = tested on: SNB-19 CNS
U251 CNS = tested on: U251 CNS
PC-3 prostate = tested on: PC-3 prostate
SK-MEL-5 melanoma = tested on: SK-MEL-5 melanoma
UACC-62 melanoma = tested on: UACC-62 melanoma
LOX IMVI melanoma = tested on: LOX IMVI melanoma
SK-MEL-28 melanoma = tested on: SK-MEL-28 melanoma

Row | SMILES | growth (HCT-15 colon) | growth (HT29 colon) | growth (SNB-75 CNS) | growth (SNB-19 CNS) | growth (U251 CNS) | growth (PC-3 prostate) | growth (SK-MEL-5 melanoma) | growth (UACC-62 melanoma) | growth (LOX IMVI melanoma) | growth (SK-MEL-28 melanoma)
1 | Cc1ccc2nc(COc3ccc(C(=O)NNC(=S)NC(=O)c4ccccc4)cc3)[nH]c2c1 | 14.9% | 43.6% | 41.6% | 52.4% | 43.3% | 50.2% | 46.1% | 51.9% | 34% | 55.6%
2 | Cc1ccc(NCC(=O)Nn2c(COc3ccccc3)nc3ccccc3c2=O)cc1 | 93% | 92.4% | 23.4% | 6.78% (active) | 62.2% | 74.2% | 85.9% | 61.3% | 91.6% | 91.3%
3 | COc1ccc(-c2cc(C(=O)N=Nc3c(O)[nH]c4ccccc34)c3ccccc3n2)cc1 | -83.1% (active) | -15.1% (active) | 53.7% | -38.8% (active) | -67.6% (active) | 2.92% (active) | 47.3% | 39.5% | -73.6% (active) | -41% (active)
4 | CCN(CC)CCOc1ccc(C(=C(C)c2ccccc2)c2ccc(OCCN(CC)CC)cc2)cc1 | -31.2% (active) | -57.6% (active) | 6.51% (active) | 9.06% (active) | -21.8% (active) | 22.7% | -100% (active) | -86.5% (active) | -98.8% (active) | -96.5% (active)
5 | CC(C)C(=O)Nc1ccc(C(=O)NC(=S)Nc2ccc(C(=O)O)cc2)cc1 | 99.7% | 111% | 79.1% | 97.8% | 104% | 101% | 93.8% | 91.5% | 101% | 102%
6 | CC1=N/C(=C\c2ccc(N(C)C)cc2)C(=O)N1CCc1ccc(S(N)(=O)=O)cc1 | 104% | 105% | 77.8% | 95.2% | 91.8% | 96.7% | 97.8% | 93.7% | 98.1% | 117%
7 | COc1cc2c(c(OC)c1OC)C(=O)CC(c1cccc(NC(=O)c3cccc(N)c3)c1)O2 (stereo not drawn) | 64.9% | 94.7% | 77.6% | 86.1% | 81.1% | 70.9% | 61.9% | 70.2% | – | 100%
8 | C=C1CCC2C3(C)COC(c4cccc(F)c4)OC3CCC2(C)C1CC(O)C1=CCOC1=O (stereo not drawn) | 8.31% (active) | 34.7% | 74.2% | 95.4% | 70.2% | 45.1% | 60.1% | 64.6% | – | 64.1%
9 | Cc1ccc(/C(N)=N/c2sc(-c3ccccc3)nc2-c2ccccc2)cc1 | 46.1% | 50.6% | 82.4% | 97.3% | 75.1% | 90.6% | 89.2% | 74.6% | – | 81.5%
10 | C=C1CCC2C3(C)COC(c4c(F)cccc4F)OC3CCC2(C)C1C/C=C1/C(=O)OCC1O (stereo not drawn) | -18.7% (active) | 3.23% (active) | 23.2% | -7.73% (active) | -94.2% (active) | 5.05% (active) | -65.5% (active) | -4.04% (active) | – | -51.2% (active)
11 | Cc1noc2c(Cc3ccccc3)nn(CC(=O)N/N=C/c3ccc(Cl)cc3)c(=O)c12 | 86.3% | 65.8% | -3.5% (active) | 71.3% | 21.6% | 76.4% | 85.5% | 92.9% | – | 104%
12 | CN1CCCN(Cc2ccc(C(=O)Nc3cccc(Nc4ccc5c(O)cccc5n4)c3)cc2C(F)(F)F)CC1 | -55.6% (active) | -55.2% (active) | 13.9% | -81.2% (active) | -65.7% (active) | 2.18% (active) | -100% (active) | -94.8% (active) | – | -100% (active)
13 | COc1cc2oc(-c3cccc(C(=O)Nc4ccc(Cl)cc4)c3)cc(=O)c2c(OCCNC(=O)CNC(=O)OC(C)(C)C)c1OC | 40.9% | 63.2% | 74.9% | 78.9% | 74.8% | 57.2% | 31.2% | 81% | – | 69.4%
14 | COc1cc2c(cc1OC)CN(CCCCOc1cc(O)c3c(=O)cc(-c4ccccc4)oc3c1)CC2 | 21.4% | -6.93% (active) | 98.9% | 78.3% | 49.8% | 63.1% | 17.1% | 40.4% | – | -8.78% (active)
15 | Cc1cc(C)nc(SCC(=O)Nc2ccc(S(N)(=O)=O)cc2)n1 | 104% | 118% | 127% | 94.1% | 101% | 98.2% | 97.2% | 96.7% | – | 110%
16 | O=C(c1ccc(O)cc1)C1[C@H](c2ccc(Br)cc2)[C@@H](c2ccccc2)NC12C(=O)Nc1ccccc12 (stereo partly drawn) | 24.6% | -9.34% (active) | 46.5% | 47.8% | 22% | 32.1% | 30.1% | 50.9% | – | 78.5%
17 | COC1=C[C@]23CCC(=O)N2CCc2cc4c(cc2[C@@H]3[C@@H]1OC(=O)CCCC(C)C)OCO4 | 23.1% | 32.2% | 120% | 28% | 43.3% | 42.5% | 25.9% | 61% | – | 64.4%
18 | COc1ccc(OC)c(-c2cc(-c3c[nH]c4ccccc34)nc(N)c2C#N)c1 | 1.05% (active) | -12.6% (active) | -8.84% (active) | 11.6% | -1.3% (active) | 13.1% | -84.8% (active) | -8.1% (active) | – | 4.59% (active)
19 | COc1cc2c(cc1OC)/C(=C\c1sc(Nc3ccc(O)cc3)nc1O)C(C(=O)O)=N2 | 24.1% | 10% | -16.4% (active) | 24.3% | 18.6% | 19.1% | 14.4% | 20% | – | 47.6%
20 | COc1ccc(/C(CSc2nnc(-c3c[nH]c4ccccc34)n2-c2ccccc2)=N/O)cc1 | 15.3% | 32% | 63.3% | 40.3% | 39.4% | 23.1% | -10.2% (active) | 31.4% | – | 37.4%
21 | O=C(O)CCCCCCCCCCN1C(=O)/C(=C/c2cnc(-c3ccccc3)s2)SC1=S | 80.7% | 126% | 124% | 100% | 59.5% | 95% | 93.1% | 76.4% | – | 97.4%
22 | CCN1CCN(c2ccc(NC(=O)Nc3ccc4c(c3F)CCN4c3ccnc(C(=O)NC)c3)cc2C(F)(F)F)CC1 | -91.1% (active) | -79% (active) | -80.8% (active) | -84.3% (active) | -93.8% (active) | 23.4% | -100% (active) | 95.8% | – | -83.6% (active)
23 | Cc1ccc(F)cc1N/C=c1\s/c(=C(\C#N)C(=O)Nc2ccccc2)n(-c2ccccc2)c1=O | 64.9% | 72.9% | 3.2% (active) | 36.2% | 74.2% | 74.5% | 71.8% | 98.2% | – | 95.7%
24 | COc1cc(/C=C/C(=O)c2cc(OC)c(OC)c(OC)c2)ccc1Oc1nc(Nc2ccc(F)cc2)nc(N(C)C)n1 | -40.3% (active) | -50.9% (active) | -64.8% (active) | -46.7% (active) | -72.9% (active) | -20% (active) | -76.2% (active) | -80.7% (active) | – | -72.1% (active)
25 | Cc1ccc(NC(=O)c2ccc(-n3c(=O)[nH]c4ccccc4c3=O)cc2)cc1 | 88.7% | 104% | 50.5% | 68.4% | 91.9% | 96.1% | 90.9% | 82.4% | – | 102%
26 | COc1cccc(COc2ccc(/C=C3\Oc4cc(O)ccc4C3=O)cc2)c1 | 42.1% | 81.1% | -22.5% (active) | 36.1% | 50.7% | 67.8% | 24.6% | 82.7% | – | 71.1%
27 | CCCCCc1ccc(S(=O)(=O)Nc2cc(-c3csc(N(C)C(C)=O)n3)ccc2N2CCN(C)CC2)cc1 | 1.4% (active) | 15.2% | 40% | 41% | 19.6% | 37% | -6.97% (active) | -62.2% (active) | – | 11.8%
28 | C=C1CCC2C3(C)COC(c4c(F)cccc4F)OC3CCC2(C)C1CC(O)C1=CCOC1=O (stereo not drawn) | 18.3% | 23% | 45.1% | 86.2% | 69.1% | 41% | 68.2% | 79.7% | – | 62.3%
